# Results filed as inconclusive are left out. The source made the active and inactive calls. The calls were made as follows, unless noted: active = hit-call score of the fitted dose curve at least 0.9, where 1 is the maximum; inconclusive = response in the unintended direction; inactive = score below 0.9.
# Legend:
# [1] = ATG_VDRE_CIS: Attagene CIS-FACTORIAL HepG2 Assay for human Vitamin D Receptor Element (VDRE) (AID 2282968; active = hit-call score of the fitted dose curve at least 0.9, where 1 is the maximum; inactive = score below 0.9); details: HepG2 VDRE cis-reporter transcription, actives raise or lower the signal
# How it was run: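 Measures endogenous factor activity through cis-element-driven reporter transcripts in transiently transfected HepG2. Cells are treated 24 h; reporter mRNA is quantified by RT-PCR and capillary electrophoresis; fitting is bidirectional.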
# [2] = target: Nuclear receptor subfamily 1 group I member 3 (Homo sapiens) (UniProt Q14994); experiment: ATG_CAR_TRANS: Attagene TRANS-FACTORIAL HepG2 Assay for human Constitutive Androstane Receptor (CAR) (AID 2282969); details: HepG2 Attagene TRANS-FACTORIAL CAR reporter;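 also: activators raise reporter mRNA above DMSO so AC50 marks induction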
# How it was run: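 Signal is reporter mRNA induction relative to DMSO, measured 24 h after dosing by RT-PCR with fluorescent primer extension and capillary electrophoresis. Human HepG2 liver cells carried transiently transfected chimeric NR-Gal4/GAL4-UAS reporter constructs.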
# [3] = target: Estrogen receptor (Homo sapiens) (UniProt P03372); experiment: ATG_ERa_TRANS: Attagene TRANS-FACTORIAL HepG2 Assay for human Estrogen Receptor alpha (ERa) (AID 2282970); details: HepG2 Attagene TRANS ERa GAL4 reporter, mRNA
# How it was run: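 Reporter mRNA induction after 24 hours, detected by fluorescent RT-PCR and capillary electrophoresis, gives the read-out. Cells are HepG2 transiently transfected with GAL4-UAS reporter transcription units responding to chimeric NR-Gal4. Activity is taken as gain of signal over DMSO baseline.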
# [4] = target: X-box-binding protein 1 (Homo sapiens) (UniProt P17861); experiment: ATG_Xbp1_CIS: Attagene CIS-FACTORIAL HepG2 Assay for human X-box Binding Protein 1 (XBP1) (AID 2282972; active = hit-call score of the fitted dose curve at least 0.9, where 1 is the maximum; inactive = score below 0.9); details: HepG2 XBP1 cis-element reporter, Attagene multiplex; actives raise or lower the signal
# How it was run: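 Multiplexed cis-reporter readout in transfected HepG2 liver cells. Exposure lasted 24 hours. Activity in either direction was fitted against DMSO as negative control and baseline.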
# [5] = ATG_M_19_TRANS: Attagene TRANS-FACTORIAL HepG2 Assay for M19 Transcription Factor (Internal Marker) (AID 2282974); details: HepG2 Attagene TRANS-FACTORIAL M19 internal marker reporter
# How it was run: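 Gain-of-signal in reporter mRNA, relative to DMSO, was scored from capillary electrophoresis fluorescence. HepG2 cells carried transiently transfected multiple reporter transcription units and were incubated with test chemicals for 24 h.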
# [6] = ATG_GAL4_TRANS: Attagene TRANS-FACTORIAL HepG2 Assay for GAL4 (Internal Marker) (AID 2282976); details: HepG2 Attagene TRANS GAL4 internal marker reporter
# How it was run: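 RT-PCR/capillary electrophoresis readout of reporter mRNA. HepG2, transient MRTU transfection (GAL4-UAS reporters), 24 h compound exposure. Background-control endpoint, positive direction vs DMSO baseline.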
# [7] = target: Steroid hormone receptor ERR1 (Homo sapiens) (UniProt P11474); experiment: ATG_ERRa_TRANS: Attagene TRANS-FACTORIAL HepG2 Assay for human Estrogen-Related Receptor alpha (ERRa) (AID 2282971); details: HepG2 Attagene TRANS reporter, ERRa transactivation
# How it was run: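 Transfected HepG2, 24 h dosing, ERRa-Gal4 chimera driving GAL4-UAS reporter. Readout: reporter mRNA via RT-PCR plus capillary electrophoresis (fluorescence). Positive direction vs DMSO control.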
# [8] = target: Androgen receptor (Homo sapiens) (UniProt P10275); experiment: ATG_AR_TRANS: Attagene TRANS-FACTORIAL HepG2 Assay for human Androgen Receptor (AR) (AID 2282973); details: HepG2 Attagene TRANS-FACTORIAL AR reporter transcription
# How it was run: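 Readout is reporter transcript abundance, quantified by fluorescent RT-PCR products separated on capillary electrophoresis. Human HepG2 liver cells carried transiently transfected NR-Gal4 chimera plus GAL4-UAS reporter constructs and were dosed for 24 h; activity scored upward versus DMSO.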
# [9] = target: Glucocorticoid receptor (Homo sapiens) (UniProt P04150); experiment: ATG_GR_TRANS: Attagene TRANS-FACTORIAL HepG2 Assay for human Glucocorticoid Receptor (GR) (AID 2282978); details: HepG2 Attagene TRANS GR reporter, mRNA transcription;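 also: activators score as hits since higher reporter transcript over DMSO is fitted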
# How it was run: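 HepG2 transient transfection, multiple reporter units, GAL4-UAS under NR-GAL4 chimera control. 24 h treatment. Reporter mRNA by RT-PCR/CE fluorescence, DMSO as negative control.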
# [10] = target: Estrogen-related receptor gamma (Homo sapiens) (UniProt P62508); experiment: ATG_ERRg_TRANS: Attagene TRANS-FACTORIAL HepG2 Assay for human Estrogen-Related Receptor gamma (ERRg) (AID 2282977); details: HepG2 Attagene TRANS reporter, ERRg transactivation;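 also: hits increase reporter signal over DMSO so potencies reflect activators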
# How it was run: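 Exogenous NR-Gal4 chimera activity was assessed in HepG2 cells bearing transfected GAL4-UAS reporters. After 24 h dosing, total RNA underwent RT-PCR, fluorescent primer extension and HpaI digestion before capillary electrophoresis, with gain of signal scored against DMSO.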
# Sequence of Estrogen receptor (Homo sapiens) (P03372 whole entry, looked up, the tested form may be a part): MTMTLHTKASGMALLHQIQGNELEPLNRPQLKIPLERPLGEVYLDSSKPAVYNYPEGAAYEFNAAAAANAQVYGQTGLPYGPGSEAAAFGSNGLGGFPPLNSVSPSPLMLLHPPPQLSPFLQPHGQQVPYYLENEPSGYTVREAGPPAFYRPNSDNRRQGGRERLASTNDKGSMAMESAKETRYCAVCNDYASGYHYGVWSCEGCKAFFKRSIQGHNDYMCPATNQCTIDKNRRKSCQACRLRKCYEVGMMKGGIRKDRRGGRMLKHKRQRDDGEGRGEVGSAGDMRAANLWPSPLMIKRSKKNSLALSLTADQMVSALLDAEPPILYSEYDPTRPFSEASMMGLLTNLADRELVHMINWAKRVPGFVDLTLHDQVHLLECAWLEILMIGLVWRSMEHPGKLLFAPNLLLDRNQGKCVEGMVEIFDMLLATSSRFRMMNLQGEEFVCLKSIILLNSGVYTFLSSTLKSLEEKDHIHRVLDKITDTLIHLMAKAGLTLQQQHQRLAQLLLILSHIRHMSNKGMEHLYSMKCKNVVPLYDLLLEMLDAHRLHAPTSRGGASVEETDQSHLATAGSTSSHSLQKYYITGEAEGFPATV
# Sequence of Glucocorticoid receptor (Homo sapiens) (P04150 whole entry, looked up, the tested form may be a part): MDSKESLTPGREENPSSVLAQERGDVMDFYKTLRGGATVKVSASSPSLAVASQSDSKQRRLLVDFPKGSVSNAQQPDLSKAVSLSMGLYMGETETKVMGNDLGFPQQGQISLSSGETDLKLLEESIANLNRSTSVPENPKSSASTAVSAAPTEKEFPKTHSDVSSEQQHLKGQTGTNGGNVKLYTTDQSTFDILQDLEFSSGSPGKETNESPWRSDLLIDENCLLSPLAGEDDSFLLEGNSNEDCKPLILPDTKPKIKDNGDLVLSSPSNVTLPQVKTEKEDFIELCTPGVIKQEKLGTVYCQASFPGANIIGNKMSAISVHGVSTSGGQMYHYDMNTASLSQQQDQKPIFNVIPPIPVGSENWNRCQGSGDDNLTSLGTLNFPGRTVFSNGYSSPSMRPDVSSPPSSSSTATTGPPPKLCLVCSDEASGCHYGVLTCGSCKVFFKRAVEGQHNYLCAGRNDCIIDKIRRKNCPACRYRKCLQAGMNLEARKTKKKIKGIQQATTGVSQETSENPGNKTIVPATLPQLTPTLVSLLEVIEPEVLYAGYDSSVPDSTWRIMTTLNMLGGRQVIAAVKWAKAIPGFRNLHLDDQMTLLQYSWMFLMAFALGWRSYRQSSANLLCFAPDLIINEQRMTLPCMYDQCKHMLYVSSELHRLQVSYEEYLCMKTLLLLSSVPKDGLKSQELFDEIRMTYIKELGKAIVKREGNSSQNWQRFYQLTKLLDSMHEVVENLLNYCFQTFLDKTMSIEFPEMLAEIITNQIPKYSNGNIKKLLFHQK
# Sequence of X-box-binding protein 1 (Homo sapiens) (P17861 whole entry, looked up): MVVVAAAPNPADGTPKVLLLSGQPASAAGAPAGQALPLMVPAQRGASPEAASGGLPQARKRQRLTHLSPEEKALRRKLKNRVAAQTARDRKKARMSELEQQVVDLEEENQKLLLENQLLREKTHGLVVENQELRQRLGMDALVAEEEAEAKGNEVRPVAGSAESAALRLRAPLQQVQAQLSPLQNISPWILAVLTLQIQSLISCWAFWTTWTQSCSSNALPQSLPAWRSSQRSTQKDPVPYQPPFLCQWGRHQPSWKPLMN
# Sequence of Androgen receptor (Homo sapiens) (P10275 whole entry, looked up, the tested form may be a part): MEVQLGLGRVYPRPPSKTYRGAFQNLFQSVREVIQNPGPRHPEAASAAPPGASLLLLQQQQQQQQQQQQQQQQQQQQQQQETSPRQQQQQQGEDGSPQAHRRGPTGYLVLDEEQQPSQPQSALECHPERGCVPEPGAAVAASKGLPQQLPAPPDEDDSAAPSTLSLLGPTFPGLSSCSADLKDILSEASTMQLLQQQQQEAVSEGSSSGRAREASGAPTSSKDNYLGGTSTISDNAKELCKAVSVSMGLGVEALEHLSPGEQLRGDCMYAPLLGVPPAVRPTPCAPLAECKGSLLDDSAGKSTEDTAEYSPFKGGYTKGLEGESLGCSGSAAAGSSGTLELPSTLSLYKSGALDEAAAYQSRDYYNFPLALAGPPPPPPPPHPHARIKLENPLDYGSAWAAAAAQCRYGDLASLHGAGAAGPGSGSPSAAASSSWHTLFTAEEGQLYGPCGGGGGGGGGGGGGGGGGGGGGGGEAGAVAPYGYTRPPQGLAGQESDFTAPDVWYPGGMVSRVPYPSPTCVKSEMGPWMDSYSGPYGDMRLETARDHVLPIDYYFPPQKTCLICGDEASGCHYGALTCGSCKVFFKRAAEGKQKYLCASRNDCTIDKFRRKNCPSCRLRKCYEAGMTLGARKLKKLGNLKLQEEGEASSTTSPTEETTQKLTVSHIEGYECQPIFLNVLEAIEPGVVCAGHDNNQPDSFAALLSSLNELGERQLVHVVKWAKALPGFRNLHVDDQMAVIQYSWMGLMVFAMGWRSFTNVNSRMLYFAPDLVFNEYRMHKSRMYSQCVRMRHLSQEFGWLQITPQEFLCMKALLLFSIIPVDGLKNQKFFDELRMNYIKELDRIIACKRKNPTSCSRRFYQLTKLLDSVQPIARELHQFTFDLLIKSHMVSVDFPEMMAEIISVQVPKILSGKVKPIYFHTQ
# Sequence of Steroid hormone receptor ERR1 (Homo sapiens) (P11474 whole entry, looked up, the tested form may be a part): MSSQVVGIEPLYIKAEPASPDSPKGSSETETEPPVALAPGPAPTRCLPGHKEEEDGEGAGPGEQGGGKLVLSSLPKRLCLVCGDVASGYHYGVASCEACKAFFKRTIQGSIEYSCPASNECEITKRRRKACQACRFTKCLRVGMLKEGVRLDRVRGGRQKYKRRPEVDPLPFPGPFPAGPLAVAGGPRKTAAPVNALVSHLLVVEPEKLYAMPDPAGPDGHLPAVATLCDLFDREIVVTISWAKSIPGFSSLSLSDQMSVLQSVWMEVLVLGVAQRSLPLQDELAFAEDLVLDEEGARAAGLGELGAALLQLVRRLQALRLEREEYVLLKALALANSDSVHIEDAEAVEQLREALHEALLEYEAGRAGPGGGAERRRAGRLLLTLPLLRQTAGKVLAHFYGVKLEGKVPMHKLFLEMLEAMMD
# Sequence of Nuclear receptor subfamily 1 group I member 3 (Homo sapiens) (Q14994 whole entry, looked up, the tested form may be a part): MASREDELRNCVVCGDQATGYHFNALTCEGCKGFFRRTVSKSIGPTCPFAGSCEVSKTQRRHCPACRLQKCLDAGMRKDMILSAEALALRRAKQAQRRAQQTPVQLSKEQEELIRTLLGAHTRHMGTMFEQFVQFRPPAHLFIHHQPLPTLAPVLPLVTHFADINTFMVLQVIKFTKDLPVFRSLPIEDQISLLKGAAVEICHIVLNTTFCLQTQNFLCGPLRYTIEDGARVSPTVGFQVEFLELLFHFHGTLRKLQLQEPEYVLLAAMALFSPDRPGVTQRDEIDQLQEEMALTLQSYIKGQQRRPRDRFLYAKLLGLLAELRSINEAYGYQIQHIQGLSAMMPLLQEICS
# Sequence of Estrogen-related receptor gamma (Homo sapiens) (P62508 whole entry, looked up, the tested form may be a part): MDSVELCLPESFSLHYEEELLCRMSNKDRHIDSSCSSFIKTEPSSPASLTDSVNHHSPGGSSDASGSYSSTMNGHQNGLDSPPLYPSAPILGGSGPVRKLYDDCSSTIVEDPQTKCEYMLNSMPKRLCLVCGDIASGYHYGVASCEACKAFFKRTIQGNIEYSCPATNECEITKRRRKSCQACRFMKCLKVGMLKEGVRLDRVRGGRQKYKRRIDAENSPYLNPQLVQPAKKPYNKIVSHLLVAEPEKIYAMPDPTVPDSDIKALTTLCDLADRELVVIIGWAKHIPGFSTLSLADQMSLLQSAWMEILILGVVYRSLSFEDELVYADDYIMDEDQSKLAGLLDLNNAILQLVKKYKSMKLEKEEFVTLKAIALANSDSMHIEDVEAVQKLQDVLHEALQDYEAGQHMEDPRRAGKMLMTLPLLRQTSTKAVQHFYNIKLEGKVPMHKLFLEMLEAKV
SMILES,AC50 [1],outcome [2],outcome [3],outcome [4],outcome [5],outcome [1],outcome [6],outcome [7],outcome [8],outcome [9],AC50 [3],outcome [10]
CC(C)[C@@H](Nc1ccc(C(F)(F)F)cc1Cl)C(=O)OC(C#N)c1cccc(Oc2ccccc2)c1 (stereo partly drawn),0.734 µM (active),inactive,inactive,inactive,inactive,,,,,,,
O=C=Nc1ccc(Cl)cc1,,inactive,inactive,inactive,inactive,inactive,inactive,,,,,
COC(F)(C(F)(F)C(F)(F)F)C(F)(C(F)(F)F)C(F)(F)F (stereo not drawn),,inactive,inactive,inactive,inactive,inactive,inactive,inactive,inactive,inactive,,
Cc1ccc(CCl)cc1,,inactive,inactive,inactive,,inactive,inactive,inactive,inactive,inactive,,
CCOP(=S)(OCC)SCS(=O)(=O)C(C)(C)C,,inactive,inactive,inactive,,inactive,inactive,,inactive,inactive,,
Nc1ccc(-c2ccccc2)cc1,,inactive,,inactive,,inactive,,,,,14.8 µM (active),
O=C1C=CC(=O)c2ccccc21,,inactive,,inactive,,inactive,,,inactive,inactive,11.1 µM (active),inactive
CCCSP(=S)(OCC)Oc1ccc(SC)cc1 (stereo not drawn),4.63 µM (active),inactive,,inactive,inactive,,,,,,4.92 µM (active),
CS(=O)(=O)c1ccc(C(=O)C2C(=O)CCCC2=O)c(Cl)c1COCC(F)(F)F,,inactive,inactive,inactive,inactive,inactive,inactive,,,inactive,,
CC(C)(COCC1CO1)COCC1CO1 (stereo not drawn),38.7 µM (active),inactive,inactive,inactive,inactive,,,,,,,
CC(C)(C)c1ccc(CCOc2ncnc3ccccc23)cc1,,inactive,inactive,inactive,inactive,inactive,,,,,,

# From PubChem BioAssay (EPA / NIEHS)
